# Measured values taken from PubChem BioAssay (NCATS).
# Records with an inconclusive call do not appear. Entries that show only a call come without a potency. Calls of active or inactive are those of the source. Calls follow the shape of the dose curve; as a rule, active = well fitted inhibition curve with a large enough effect; inconclusive = small, poorly fitted or top-dose-only effect; inactive = flat fitted curve, though single readings scatter.
# Molecular target: Ubiquitin carboxyl-terminal hydrolase 1 (Homo sapiens) (UniProt O94782)
# Sequence (O94782 whole entry, looked up): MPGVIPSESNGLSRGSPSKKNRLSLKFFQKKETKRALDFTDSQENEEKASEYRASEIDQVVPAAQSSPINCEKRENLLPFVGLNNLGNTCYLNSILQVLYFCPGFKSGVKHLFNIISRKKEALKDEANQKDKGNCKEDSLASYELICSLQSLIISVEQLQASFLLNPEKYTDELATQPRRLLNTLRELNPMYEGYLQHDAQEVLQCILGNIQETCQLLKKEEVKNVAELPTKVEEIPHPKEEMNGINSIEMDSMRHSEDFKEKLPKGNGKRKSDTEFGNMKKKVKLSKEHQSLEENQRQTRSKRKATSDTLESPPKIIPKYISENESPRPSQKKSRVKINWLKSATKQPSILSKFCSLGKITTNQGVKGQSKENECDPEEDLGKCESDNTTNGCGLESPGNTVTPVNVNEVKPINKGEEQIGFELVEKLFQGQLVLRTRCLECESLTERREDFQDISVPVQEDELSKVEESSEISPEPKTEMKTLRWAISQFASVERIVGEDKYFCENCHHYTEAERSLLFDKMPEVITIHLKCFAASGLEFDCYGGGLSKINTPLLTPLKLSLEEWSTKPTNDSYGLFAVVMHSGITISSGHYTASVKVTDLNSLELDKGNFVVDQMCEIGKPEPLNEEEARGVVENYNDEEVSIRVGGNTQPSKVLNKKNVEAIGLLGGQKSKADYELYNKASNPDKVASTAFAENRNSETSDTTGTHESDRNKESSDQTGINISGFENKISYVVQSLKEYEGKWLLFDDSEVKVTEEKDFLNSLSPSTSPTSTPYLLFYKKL
# Experiment: Inhibitors of USP1/UAF1: Pilot qHTS (AID 504865);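 also: rhodamine fluorescence freed from ubiquitin-rhodamine substrate followed over time; top concentration of the series differs between compounds; nearly all actives have a fitted effect of over 35% in size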
# Details: purified USP1/UAF1, Ub-rhodamine cleavage fluorescence; series mostly up to 114 µM
# How it was run: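 Enzyme-free wells gave the negative control, while test wells held 1nM USP1/UAF1 preincubated with compound for 15 min at room temperature. Ub-Rho at 150nM final started the reaction, and fluorescence at 480/540 nm was recorded kinetically.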
row,SMILES,Potency
1,CO,inactive
2,NCCN,inactive
3,CCOC(C)OCC,inactive
4,CCCCO,inactive
5,ClC(Cl)Cl,inactive
6,CC1=CC(=O)NS(=O)(=O)O1,inactive
7,OC[C@H]1O[C@@](CO)(O[C@H]2O[C@H](CO)[C@@H](O)[C@H](O)[C@H]2O)[C@@H](O)[C@@H]1O,inactive
8,CCCCC(CC)COS(=O)(=O)O (stereo not drawn),inactive
9,CO/N=C(/C(=O)N[C@@H]1C(=O)N2C(C(=O)O)=C(COC(N)=O)CS[C@H]12)c1ccco1,inactive
10,Cc1ccc(S(=O)(=O)O)cc1C,inactive
11,Oc1cccc(O)c1O,inactive
12,CCCCC,inactive
13,OCC(O)CO,inactive
14,OCl,inactive
15,OB(O)O,inactive
16,COC(=O)c1ccccc1O,inactive
17,C[Si](C)(C)O[Si](C)(C)C,inactive
18,Nc1ncnc2c1ncn2[C@H]1CC[C@@H](CO)O1,inactive
19,Cc1ncc[nH]1,inactive
20,CCCCCCCCCCCCCCCCCC(=O)OC[C@@H](O)[C@H]1OC[C@H](O)[C@H]1O,inactive
21,Nc1nccs1,inactive
22,O=P(O)(O)O,inactive
23,C/C=C/C=C/C(=O)O,inactive
24,[O-][N+](=Nc1ccccc1)c1ccccc1,inactive
25,CC(C)O,inactive
26,O=c1n(CC2CO2)c(=O)n(CC2CO2)c(=O)n1CC1CO1 (stereo not drawn),inactive
27,CN(CCO)CC(O)Cn1cnc2c1c(=O)n(C)c(=O)n2C (stereo not drawn) (tested in a mixture with another compound),inactive
28,c1ccc2ccccc2c1,inactive
